According to the supplement of paper PMC10849652:
The full data set covers some 8,800 targets. This sample favours those with a hit. About 0.5% of all pairs of compound and target were hits. A number with no mark means an inactive call.

Columns and labels:
Assay in all cases: log2 fold change, soluble protein after heating vs DMSO (PISA); higher = thermal stabilisation; K562 lysate, 10 uM; active = over 0.2 and 3.5 SD of the protein, either way, in both replicates (recomputed)
vemurafenib = compound: CCCS(=O)(=O)Nc1ccc(F)c(C(=O)c2c[nH]c3ncc(-c4ccc(Cl)cc4)cc23)c1F [vemurafenib]
In short: (§1)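 Quantification was by TMTpro 16plex LC-MS/MS with equalised channel sums, applied to the supernatant after 21,000xg for 90 min. Samples were crude K562 extract at 1 mg/mL protein in PBS pH 7.4 with 1 mM MgCl2, treated with 10 μM compound for 30 min, heated for 3 min across 48°C-58°C, pooled and brought to 0.5% NP-40 at 4°C. Values are log-two fold changes in thermal stability relative to solvent controls, from duplicates.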

[1] = compound: CCCS(=O)(=O)Nc1ccc(F)c(C(=O)c2c[nH]c3ncc(Cl)cc23)c1F
In short: as §1

barasertib = compound: CCN(CCCOc1ccc2c(Nc3cc(CC(=O)Nc4cccc(F)c4)[nH]n3)ncnc2c1)CCOP(=O)(O)O [barasertib]
In short: as §1

[2] = compound: CC[C@@H]1C(=O)N(C)c2cnc(Nc3ccc(C(=O)NC4CCN(C)CC4)cc3OC)nc2N1C1CCCC1
In short: as §1

volasertib = compound: CC[C@@H]1C(=O)N(C)c2cnc(Nc3ccc(C(=O)N[C@H]4CC[C@H](N5CCN(CC6CC6)CC5)CC4)cc3OC)nc2N1C(C)C [volasertib]
In short: as §1

[3] = compound: CCn1c(C(=O)N(C2CC2)C2CC2)cc2c3c(ncn3C)c(Nc3cc(C)n(C)n3)nc21
In short: as §1

[4] = compound: CCn1cc(-c2ccnc3[nH]c(-c4cccc(CN(C)C)c4)cc23)c(-c2ccc(NC(=O)N(C)C)cc2)n1
In short: as §1

[5] = compound: CN1CCC(CNc2ccc3ncc(-c4cccc(OC(F)(F)F)c4)n3n2)CC1
In short: as §1

saracatinib = compound: CN1CCN(CCOc2cc(OC3CCOCC3)c3c(Nc4c(Cl)ccc5c4OCO5)ncnc3c2)CC1 [saracatinib]
In short: as §1

sotrastaurin = compound: CN1CCN(c2nc(C3=C(c4c[nH]c5ccccc45)C(=O)NC3=O)c3ccccc3n2)CC1 [sotrastaurin]
In short: as §1

alvocidib = compound: CN1CC[C@H](c2c(O)cc(O)c3c(=O)cc(-c4ccccc4Cl)oc23)[C@H](O)C1 [alvocidib]
In short: as §1

Tubastatin A = compound: CN1CCc2c(c3ccccc3n2Cc2ccc(C(=O)NO)cc2)C1 [Tubastatin A]
In short: as §1

[6] = compound: CNC(=O)C1=CC=CC=C1NC2=NC(=NC=C2Cl)NC3=C(C=C(C=C3)N4CCOCC4)OC
In short: as §1

defactinib = compound: CNC(=O)c1ccc(Nc2ncc(C(F)(F)F)c(NCc3nccnc3N(C)S(C)(=O)=O)n2)cc1 [defactinib]
In short: as §1

[7] = compound: CNc1nc(-c2ccc3c(N)n[nH]c3c2)cc(N2C[C@@H](C(=O)NC3CCCCC3)CC[C@H]2C)n1
In short: as §1

encorafenib = compound: COC(=O)N[C@@H](C)CNc1nccc(-c2cn(C(C)C)nc2-c2cc(Cl)cc(NS(C)(=O)=O)c2F)n1 [encorafenib]
In short: as §1

[8] = compound: COC(=O)[C@H](CCSC)NC(=O)C1=C(C=C(C=C1)NC[C@H](CS)N)C2=CC=CC=C2
In short: as §1

alisertib = compound: COc1cc(Nc2ncc3c(n2)-c2ccc(Cl)cc2C(c2c(F)cccc2OC)=NC3)ccc1C(=O)O [alisertib]
In short: as §1

[9] = compound: COc1cc2nc(-c3cc(F)ccc3O)nc(N[C@@H]3CNC[C@H]3C(C)(C)O)c2cc1OC
In short: as §1

gefitinib = compound: COc1cc2ncnc(Nc3ccc(F)c(Cl)c3)c2cc1OCCCN1CCOCC1 [gefitinib]
In short: as §1

UniProt Q1KMD3, sequence (Q1KMD3 whole entry, looked up): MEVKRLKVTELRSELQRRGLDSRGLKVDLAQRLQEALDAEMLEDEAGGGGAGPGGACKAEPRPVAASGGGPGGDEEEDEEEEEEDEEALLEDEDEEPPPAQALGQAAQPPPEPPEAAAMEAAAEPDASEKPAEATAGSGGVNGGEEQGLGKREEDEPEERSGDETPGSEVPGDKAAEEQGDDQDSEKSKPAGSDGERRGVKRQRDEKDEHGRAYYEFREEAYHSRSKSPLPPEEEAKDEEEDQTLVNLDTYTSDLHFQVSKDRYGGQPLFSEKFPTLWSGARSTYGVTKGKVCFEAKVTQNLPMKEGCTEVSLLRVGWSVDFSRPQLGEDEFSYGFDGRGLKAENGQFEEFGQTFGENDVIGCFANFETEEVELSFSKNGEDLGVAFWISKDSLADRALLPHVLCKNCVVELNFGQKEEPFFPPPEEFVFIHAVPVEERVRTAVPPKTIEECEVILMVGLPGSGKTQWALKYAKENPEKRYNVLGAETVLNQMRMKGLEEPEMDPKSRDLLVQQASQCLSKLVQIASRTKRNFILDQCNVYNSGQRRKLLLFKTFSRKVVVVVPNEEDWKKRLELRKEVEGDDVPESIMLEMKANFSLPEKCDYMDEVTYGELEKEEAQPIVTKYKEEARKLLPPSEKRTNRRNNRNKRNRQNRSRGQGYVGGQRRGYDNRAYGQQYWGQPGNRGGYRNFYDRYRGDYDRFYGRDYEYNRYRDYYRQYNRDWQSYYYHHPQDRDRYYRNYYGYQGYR
UniProt Q16836, sequence (Q16836 whole entry, looked up): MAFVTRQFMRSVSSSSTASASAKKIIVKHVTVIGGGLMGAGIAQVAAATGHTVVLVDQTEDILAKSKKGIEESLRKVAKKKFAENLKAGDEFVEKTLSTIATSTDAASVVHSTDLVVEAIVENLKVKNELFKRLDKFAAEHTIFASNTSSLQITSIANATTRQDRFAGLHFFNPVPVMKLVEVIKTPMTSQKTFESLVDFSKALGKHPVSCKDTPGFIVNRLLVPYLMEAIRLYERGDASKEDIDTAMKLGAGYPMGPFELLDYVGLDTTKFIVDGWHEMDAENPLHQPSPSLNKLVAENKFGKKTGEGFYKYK
UniProt Q14103, sequence (Q14103 whole entry, looked up): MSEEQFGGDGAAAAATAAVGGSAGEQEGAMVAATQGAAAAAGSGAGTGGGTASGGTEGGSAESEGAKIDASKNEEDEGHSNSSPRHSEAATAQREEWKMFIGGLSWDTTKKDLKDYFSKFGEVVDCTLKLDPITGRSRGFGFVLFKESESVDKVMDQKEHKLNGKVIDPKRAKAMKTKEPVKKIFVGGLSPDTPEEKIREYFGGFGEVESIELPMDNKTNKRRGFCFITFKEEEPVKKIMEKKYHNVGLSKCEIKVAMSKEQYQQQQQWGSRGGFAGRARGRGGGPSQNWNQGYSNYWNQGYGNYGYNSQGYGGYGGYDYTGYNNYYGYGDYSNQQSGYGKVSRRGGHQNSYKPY
UniProt Q9Y6M1, sequence (Q9Y6M1 whole entry, looked up): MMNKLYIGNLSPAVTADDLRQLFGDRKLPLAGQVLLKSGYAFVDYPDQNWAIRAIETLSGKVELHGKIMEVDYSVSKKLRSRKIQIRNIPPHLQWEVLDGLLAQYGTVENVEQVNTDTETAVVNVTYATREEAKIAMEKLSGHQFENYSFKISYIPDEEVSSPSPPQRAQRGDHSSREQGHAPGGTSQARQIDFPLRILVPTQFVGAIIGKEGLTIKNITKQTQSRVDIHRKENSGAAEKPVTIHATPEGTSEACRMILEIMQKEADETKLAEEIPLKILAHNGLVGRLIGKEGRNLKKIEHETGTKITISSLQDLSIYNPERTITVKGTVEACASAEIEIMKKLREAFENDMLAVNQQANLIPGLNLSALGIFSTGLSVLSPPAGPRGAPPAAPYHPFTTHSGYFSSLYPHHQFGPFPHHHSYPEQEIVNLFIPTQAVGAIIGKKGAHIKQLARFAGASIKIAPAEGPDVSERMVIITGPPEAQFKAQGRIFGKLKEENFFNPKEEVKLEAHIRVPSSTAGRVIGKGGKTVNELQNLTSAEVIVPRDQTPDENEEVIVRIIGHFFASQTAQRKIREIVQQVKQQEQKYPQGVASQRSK
UniProt O00425, sequence (O00425 whole entry, looked up): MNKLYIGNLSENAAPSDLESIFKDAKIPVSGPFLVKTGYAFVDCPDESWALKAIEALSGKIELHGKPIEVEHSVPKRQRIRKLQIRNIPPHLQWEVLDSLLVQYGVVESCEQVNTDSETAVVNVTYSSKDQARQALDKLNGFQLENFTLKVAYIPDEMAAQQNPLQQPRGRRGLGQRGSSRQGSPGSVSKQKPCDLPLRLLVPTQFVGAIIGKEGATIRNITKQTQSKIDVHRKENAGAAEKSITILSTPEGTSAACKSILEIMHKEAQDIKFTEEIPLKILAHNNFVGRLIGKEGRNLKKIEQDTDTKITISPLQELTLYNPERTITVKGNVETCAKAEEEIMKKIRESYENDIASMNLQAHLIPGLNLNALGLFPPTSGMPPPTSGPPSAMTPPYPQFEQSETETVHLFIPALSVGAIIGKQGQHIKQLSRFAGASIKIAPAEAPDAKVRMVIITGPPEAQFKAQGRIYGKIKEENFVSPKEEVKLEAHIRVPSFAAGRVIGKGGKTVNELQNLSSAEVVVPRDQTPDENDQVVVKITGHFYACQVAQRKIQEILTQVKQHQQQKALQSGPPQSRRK
UniProt P49841, sequence (P49841 whole entry, looked up): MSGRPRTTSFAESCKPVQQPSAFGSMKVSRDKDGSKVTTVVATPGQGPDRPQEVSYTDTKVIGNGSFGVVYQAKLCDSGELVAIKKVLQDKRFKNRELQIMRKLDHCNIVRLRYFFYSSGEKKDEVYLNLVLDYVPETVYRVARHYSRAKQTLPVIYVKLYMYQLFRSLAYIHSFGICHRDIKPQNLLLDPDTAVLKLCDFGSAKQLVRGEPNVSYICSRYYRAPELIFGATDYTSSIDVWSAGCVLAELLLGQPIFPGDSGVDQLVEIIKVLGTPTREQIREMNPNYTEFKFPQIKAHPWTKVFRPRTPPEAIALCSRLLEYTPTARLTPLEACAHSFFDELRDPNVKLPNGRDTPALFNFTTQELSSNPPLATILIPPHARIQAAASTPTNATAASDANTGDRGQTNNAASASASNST

| Target | log2 fold change (vemurafenib) | log2 fold change [1] | log2 fold change (barasertib) | log2 fold change [2] | log2 fold change (volasertib) | log2 fold change [3] | log2 fold change [4] | log2 fold change [5] | log2 fold change (saracatinib) | log2 fold change (sotrastaurin) | log2 fold change (alvocidib) | log2 fold change (Tubastatin A) | log2 fold change [6] | log2 fold change (defactinib) | log2 fold change [7] | log2 fold change (encorafenib) | log2 fold change [8] | log2 fold change (alisertib) | log2 fold change [9] | log2 fold change (gefitinib) |
| --- | --- | --- | --- | --- | --- | --- | --- | --- | --- | --- | --- | --- | --- | --- | --- | --- | --- | --- | --- | --- |
| IGF2BP2 (UniProt Q9Y6M1) | 0.05 | 0.026 | -0.005 | -0.1 | -0.049 | 0.02 | -0.066 | 0.036 | 0.014 | 0.026 | 0.016 | -0.124 | 0.043 | -0.008 | -0.014 | 0.004 | 0.201 | 0.042 | -0.005 | 0.001 |
| HADH isoform 2 (UniProt Q16836) | -0.032 | -0.022 | -0.049 | 0.002 | 0.004 | 0.009 | 0.066 | -0.054 | -0.096 | 0.004 | 0.048 | 0.003 | -0.024 | 0.061 | 0.09 | -0.048 | 0.03 | 0.021 | -0.002 | 0.042 |
| HNRNPUL2 (UniProt Q1KMD3) | 0.024 | 0.017 | 0.038 | 0.005 | -0.009 | -0.012 | -0.029 | 0.008 | 0.029 | 0.04 | -0.001 | 0.007 | 0.004 | 0.002 | -0.009 | -0.023 | 0.105 | 0.009 | 0.019 | -0.023 |
| GSK3B isoform 2 (UniProt P49841) | -0.009 | 0.038 | 0.026 | -0.015 | -0.093 | -0.011 | -0.013 | 0.096 | -0.049 | 0.601 | 0.518 | -0.077 | 0.015 | 0.562 | 0.114 | 0.425 | -0.114 | – | 0 | 0.029 |
| IGF2BP3 (UniProt O00425) | 0.024 | 0.006 | 0.016 | -0.106 | -0.025 | -0.016 | -0.062 | -0.022 | 0.026 | 0.011 | 0.012 | -0.147 | -0.022 | -0.028 | -0.016 | -0.022 | 0.218 | 0.006 | -0.003 | -0.017 |
| HNRNPD isoform 2 (UniProt Q14103) | 0.011 | 0.002 | -0.052 | 0.022 | 0.029 | -0.036 | 0.857 (active) | -0.135 | 0 | -0.08 | 0.142 | 0.108 | 0.001 | -0.043 | 0.065 | -0.032 | -0.008 | 0.018 | -0.008 | 0 |
